According to PubChem BioAssay (Tox21):
“And” between values parts separate entries of the source, which are not always exact repeats. Identical values can stand only once. Results filed as inconclusive are left out. The source holds several records for some structures; these can differ, active in one and inactive in another. The source made the active and inactive calls. Unless noted, calls come from the whole dose curve.

What was measured:
[1] = Nuclear factor erythroid 2-related factor 2/antioxidant responsive element (Nrf2/ARE) small molecule agonists: qHTS cell viability counter screen in human keratinocytes (AID 1919968; active = well fitted curve in the direction sought with a large enough effect in the repeat runs; an effect the other way counts as inactive or inconclusive; note: nearly all actives have a fitted effect of over 55% in size; note: potency is the fitted concentration of half-maximal effect)
In short: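 KeratinoSens cells (HaCaT keratinocytes stably carrying an ARE-luciferase reporter) were seeded at 1,500 cells/well and rested 5 h at 37 C/5% CO2. They were then exposed to compounds in DMSO for 23 h. Viability was read by CellTiter-Fluor fluorescence after 1 h.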

[2] = Nuclear factor erythroid 2-related factor 2/antioxidant responsive element (Nrf2/ARE) small molecule agonists: luciferase reporter gene qHTS assay in human keratinocytes (AID 1919969); note: nearly all actives have a fitted effect of over 35% in size; note: potency is the fitted concentration of half-maximal effect
[3] = molecular target: Gonadotropin-releasing hormone receptor (Homo sapiens) (UniProt P30968); experiment: Human gonadotropin-releasing hormone receptor (GnRHR) small molecule agonists, calcium flux assay in GnRHR-HEK293 cells (AID 1920063); note: nearly all actives have a fitted effect of over 35% in size
Gonadotropin-releasing hormone receptor (Homo sapiens), sequence (P30968 whole entry, looked up): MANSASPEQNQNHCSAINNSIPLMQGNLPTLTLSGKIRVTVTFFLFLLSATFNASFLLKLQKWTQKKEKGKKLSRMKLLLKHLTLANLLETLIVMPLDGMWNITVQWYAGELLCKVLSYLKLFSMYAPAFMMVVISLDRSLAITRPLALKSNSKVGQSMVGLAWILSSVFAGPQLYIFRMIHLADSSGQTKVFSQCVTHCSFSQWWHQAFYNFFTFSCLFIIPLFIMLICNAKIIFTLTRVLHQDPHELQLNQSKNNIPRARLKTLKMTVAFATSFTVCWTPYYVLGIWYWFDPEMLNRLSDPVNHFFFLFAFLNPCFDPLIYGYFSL
In short: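 HEK293 cells stably expressing human GnRHR were plated 18 h at 37 °C, loaded with calcium dye 1 h at 37 °C, then given compound in agonist mode; fluorescence (Ex/Em 480/540) read kinetically for 3 min at 1 s intervals.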

[4] = molecular target: KiSS-1 receptor (Homo sapiens) (UniProt Q969F8); experiment: Human kisspeptin (KISS1R) small molecule agonists, calcium flux assay in KISS1R-HEK293 cells (AID 1920064; active = well fitted curve in the direction sought with a large enough effect in the repeat runs; an effect the other way counts as inactive or inconclusive)
KiSS-1 receptor (Homo sapiens), sequence (Q969F8 whole entry, looked up): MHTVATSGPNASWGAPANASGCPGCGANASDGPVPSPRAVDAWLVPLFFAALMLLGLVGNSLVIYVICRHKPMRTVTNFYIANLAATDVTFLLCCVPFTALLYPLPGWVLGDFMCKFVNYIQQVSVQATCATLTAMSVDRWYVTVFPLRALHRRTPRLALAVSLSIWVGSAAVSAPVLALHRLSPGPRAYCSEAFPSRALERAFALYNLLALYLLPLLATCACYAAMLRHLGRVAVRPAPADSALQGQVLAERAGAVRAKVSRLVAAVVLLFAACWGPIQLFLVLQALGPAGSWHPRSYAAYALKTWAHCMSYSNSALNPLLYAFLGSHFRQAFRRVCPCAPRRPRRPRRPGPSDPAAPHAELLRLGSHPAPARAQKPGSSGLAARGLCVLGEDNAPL
In short: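 HEK293 cells stably expressing human KISS1R were plated 18 h at 37 °C, loaded with calcium dye for 1 h at 37 °C, then given compound by pin tool. Fluorescence (Ex/Em 480/540) was read kinetically for 3 min.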

[5] = G protein-coupled receptor (GPCR) small molecule agonists, calcium flux assay: HEK293 wild type cell line counter screen (AID 1920065)
In short: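 Cells were plated and cultured 18 h at 37 C/5% CO2, then loaded with calcium dye for 1 h at 37 C. Compounds in DMSO were pin-transferred in agonist mode, and fluorescence (Ex/Em 480/540) was read kinetically for 3 min at 1 s intervals.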

[6] = p53 small molecule agonists, cell-based qHTS assay with human liver microsomes (AID 1963577);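 note: p53 response element beta-lactamase reporter cells with liver microsomes plus NADPH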
In short: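 Steps: plate p53RE-bla cells, incubate 5 h at 37 C; add compound in DMSO; add microsomes (0.5 mg/mL final) and NADPH (0.5 mg/mL final); incubate 16 h at 37 C; add LiveBLAzer, 2 h RT; read fluorescence.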

[7] = p53 small molecule agonists, cell-based qHTS assay with rat liver microsomes (AID 1963578)
In short: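 Metabolic activation is supplied by rat liver microsomes with NADPH (each 0.5 mg/mL final). p53RE-bla cells incubate with compound 16 h at 37 C; reporter activity is measured by LiveBLAzer fluorescence.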

[8] = p53 small molecule agonists, cell-based qHTS assay with human liver microsomes: qHTS cell viability counter screen (AID 1963579); note: nearly all actives have a fitted effect of over 45% in size; note: potency is the fitted concentration of half-maximal effect
In short: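 After the 460/530 nm beta-lactamase read, CellTiter-Glo was added to the same wells and luminescence measured after 30 min at room temperature, giving viability of p53RE-bla cells treated 16 h with compounds plus microsomes and NADPH.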

[9] = p53 small molecule agonists, cell-based qHTS assay: qHTS cell viability counter screen (AID 1963581); note: nearly all actives have a fitted effect of over 45% in size; note: potency is the fitted concentration of half-maximal effect
In short: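 p53RE-bla HCT-116 cells were exposed to compounds for 16 h at 37 C; after the beta-lactamase FRET read in the same wells, CellTiter-Glo was added and luminescence (intracellular ATP) read after 30 min at room temperature.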

[10] = molecular target: 5-hydroxytryptamine receptor 2A (Homo sapiens) (UniProt P28223); experiment: 5-hydroxytryptamine receptor 2A (HTR2A) small molecule antagonists, cell-based qHTS assay (AID 1963586); note: nearly all actives have a fitted effect of over 45% in size
5-hydroxytryptamine receptor 2A (Homo sapiens), sequence (P28223 whole entry, looked up): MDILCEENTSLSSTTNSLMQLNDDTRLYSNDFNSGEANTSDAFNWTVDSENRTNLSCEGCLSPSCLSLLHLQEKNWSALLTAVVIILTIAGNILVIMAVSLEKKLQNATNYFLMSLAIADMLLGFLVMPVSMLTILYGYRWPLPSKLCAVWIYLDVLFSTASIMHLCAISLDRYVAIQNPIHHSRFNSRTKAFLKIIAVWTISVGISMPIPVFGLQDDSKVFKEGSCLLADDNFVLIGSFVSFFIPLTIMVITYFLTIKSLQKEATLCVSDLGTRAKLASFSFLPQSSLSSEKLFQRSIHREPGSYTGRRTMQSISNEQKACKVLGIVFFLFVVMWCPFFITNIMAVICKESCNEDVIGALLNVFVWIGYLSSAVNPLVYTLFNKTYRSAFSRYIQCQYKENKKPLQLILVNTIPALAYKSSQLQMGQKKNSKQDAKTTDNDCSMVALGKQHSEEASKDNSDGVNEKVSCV
In short: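 Antagonist-mode intracellular calcium assay: DOI (4 nM) added after 5 min compound pre-incubation at room temperature to dye-loaded HTR2A-CHO cells. Fluorescence followed for 3 min, sampled every second.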

[11] = molecular target: 5-hydroxytryptamine receptor 2A (Homo sapiens) (UniProt P28223); experiment: 5-hydroxytryptamine receptor 2A (HTR2A) small molecule agonists, cell-based qHTS assay (AID 1963587); note: nearly all actives have a fitted effect of over 30% in size
In short: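 HTR2A-CHO cells, plated 18 h at 37 C/5% CO2, dye-loaded 1 h at 37 C; compounds in DMSO added by pin tool (agonist mode). Intracellular calcium flux read as kinetic fluorescence on FDSS over 2 min at 1 s intervals.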

[12] = molecular target: Muscarinic acetylcholine receptor M1 (Homo sapiens) (UniProt P11229); experiment: Cholinergic receptor muscarinic 1 (CHRM1) small molecule antagonists, cell-based qHTS assay (AID 1963588); note: nearly all actives have a fitted effect of over 40% in size; note: potency is the fitted concentration of half-maximal effect
Muscarinic acetylcholine receptor M1 (Homo sapiens), sequence (P11229 whole entry, looked up): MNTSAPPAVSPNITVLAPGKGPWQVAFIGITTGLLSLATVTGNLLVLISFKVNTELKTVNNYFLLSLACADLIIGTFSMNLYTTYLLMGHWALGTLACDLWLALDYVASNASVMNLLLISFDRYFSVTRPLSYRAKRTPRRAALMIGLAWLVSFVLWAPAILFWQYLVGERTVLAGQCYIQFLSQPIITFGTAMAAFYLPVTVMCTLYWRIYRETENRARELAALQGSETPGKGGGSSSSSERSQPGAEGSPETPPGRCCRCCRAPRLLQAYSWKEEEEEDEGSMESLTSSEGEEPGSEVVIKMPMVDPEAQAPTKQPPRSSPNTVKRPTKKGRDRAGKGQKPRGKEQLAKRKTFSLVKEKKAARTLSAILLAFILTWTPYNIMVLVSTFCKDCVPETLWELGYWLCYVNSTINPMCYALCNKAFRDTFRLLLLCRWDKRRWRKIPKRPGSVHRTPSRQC
In short: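 CHRM1-CHO calcium-flux assay, antagonist mode. Cells were seeded 18 h, dye-loaded 1 h at 37 C and given compound for 5 min at RT, then acetylcholine was added at 50nM. FDSS fluorescence was read 3 min; 15 concentrations, three runs.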

[13] = molecular target: Muscarinic acetylcholine receptor M1 (Homo sapiens) (UniProt P11229); experiment: Cholinergic receptor muscarinic 1 (CHRM1) small molecule agonists, cell-based qHTS assay (AID 1963589); note: nearly all actives have a fitted effect of over 35% in size
In short: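 CHO cells stably expressing human CHRM1, seeded 18 h at 37 C/5% CO2, dye-loaded 1 h at 37 C, then given compound in agonist mode; intracellular calcium fluorescence read kinetically at 1 s intervals. Fifteen concentrations, three independent runs.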

[14] = cAMP Responsive Elements (CRE) small molecule agonists, cell-based qHTS assay (AID 1963590)
In short: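 CRE-bla HEK 293T cells in DMEM with 10% dialyzed FBS, NEAA, pyruvate and 25 mM HEPES were plated 18 h at 37 C/5% CO2, then exposed to compounds in DMSO for 3 h before LiveBLAzer B/G FRET substrate addition.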

[15] = molecular target: Beta-2 adrenergic receptor (Homo sapiens) (UniProt P07550); experiment: Adrenergic beta2 receptor (ADRB2) small molecule agonists, cell-based qHTS assay (AID 1963593);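 note: CHO cells stably overexpressing human ADRB2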
Beta-2 adrenergic receptor (Homo sapiens), sequence (P07550 whole entry, looked up): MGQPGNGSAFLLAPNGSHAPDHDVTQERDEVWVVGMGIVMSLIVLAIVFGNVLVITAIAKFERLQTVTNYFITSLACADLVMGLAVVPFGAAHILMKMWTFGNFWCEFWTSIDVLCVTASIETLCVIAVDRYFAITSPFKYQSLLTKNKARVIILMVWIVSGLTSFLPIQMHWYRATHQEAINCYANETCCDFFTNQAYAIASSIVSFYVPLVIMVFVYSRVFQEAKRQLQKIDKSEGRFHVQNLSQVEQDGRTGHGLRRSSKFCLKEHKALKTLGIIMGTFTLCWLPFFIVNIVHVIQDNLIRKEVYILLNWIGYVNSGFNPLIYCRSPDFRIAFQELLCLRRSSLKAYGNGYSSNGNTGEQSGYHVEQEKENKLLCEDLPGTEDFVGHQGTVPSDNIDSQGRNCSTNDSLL
In short: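 CHO cells stably over-expressing ADRB2 were plated overnight at 37C, then dosed with compounds plus a stimulation mix containing 100uM IBMX and 25uM Ro-20-1724 for 0.5hr at room temperature. cAMP was measured by HTRF competition, 1hr.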

[16] = molecular target: D(2) dopamine receptor (Homo sapiens) (UniProt P14416); experiment: Dopamine D2 receptor (DRD2) small molecule agonists, cell-based qHTS assay (AID 1963594); note: nearly all actives have a fitted effect of over 35% in size
D(2) dopamine receptor (Homo sapiens), sequence (P14416 whole entry, looked up): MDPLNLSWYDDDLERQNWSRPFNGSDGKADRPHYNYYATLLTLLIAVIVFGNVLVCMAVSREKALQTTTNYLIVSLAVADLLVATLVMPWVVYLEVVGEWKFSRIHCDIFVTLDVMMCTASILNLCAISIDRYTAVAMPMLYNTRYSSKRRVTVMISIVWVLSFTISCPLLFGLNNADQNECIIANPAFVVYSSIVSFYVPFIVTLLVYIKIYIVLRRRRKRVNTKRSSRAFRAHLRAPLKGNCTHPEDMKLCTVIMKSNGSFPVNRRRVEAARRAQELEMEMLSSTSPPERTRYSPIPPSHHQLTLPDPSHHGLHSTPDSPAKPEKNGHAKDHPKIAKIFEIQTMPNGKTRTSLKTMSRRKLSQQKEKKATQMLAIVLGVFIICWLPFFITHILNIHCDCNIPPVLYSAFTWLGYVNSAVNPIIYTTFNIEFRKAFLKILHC
In short: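 HEK293 cells stably expressing DRD2 were cultured 24 h at 37 C, then given Ro20-1724 (0.1 mM final) and compounds for 10 min at room temperature. NKH477 (200nM) was then added for 30 min. cAMP was read by HTRF.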

[17] = molecular target: D(2) dopamine receptor (Homo sapiens) (UniProt P14416); experiment: Dopamine D2 receptor (DRD2) small molecule antagonists, cell-based qHTS assay (AID 1963595; active = well fitted inhibition curve with a large enough effect in the signal ratio in the repeat runs, with a control signal flat; the % refers to the signal ratio)
In short: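 Stable D2 receptor HEK293 line, 24 h after seeding. Compound preincubated 10 min, then quinpirole (12 nM) with forskolin analogue NKH477 (200 nM), 30 min, room temperature. Detection by time-resolved FRET of cAMP.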

[18] = cAMP Responsive Elements (CRE) small molecule antagonists, cell-based qHTS assay (AID 1963591; active = well fitted inhibition curve with a large enough effect in the signal ratio in the repeat runs, not every such curve was filed as active; the % refers to the signal ratio)
In short: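 CRE-bla HEK293T cells were plated 18 h at 37 °C/5% CO2, pinned with compound in DMSO, then stimulated with NKH477 at 0.25 uM final for 3 h. LiveBLAzer B/G FRET substrate was added and plates incubated 2 h at room temperature.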

[19] = molecular target: Beta-2 adrenergic receptor (Homo sapiens) (UniProt P07550); experiment: Adrenergic beta2 receptor (ADRB2) small molecule antagonists, cell-based qHTS assay (AID 1963592); note: nearly all actives have a fitted effect of over 50% in size; note: potency is the fitted concentration of half-maximal effect
In short: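 Cells (CHO, stable ADRB2 overexpression) incubated 18-20hr at 37C; compounds added from DMSO; agonist mix (1nM isoproterenol, 100uM IBMX, 25uM Ro-20-1724) added; 0.5hr RT; d2-cAMP and anti-cAMP-cryptate added; 1hr RT; 665/615 nm read.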

[20] = p53 small molecule agonists, cell-based qHTS assay with rat liver microsomes: qHTS cell viability counter screen (AID 1963580); note: nearly all actives have a fitted effect of over 45% in size; note: potency is the fitted concentration of half-maximal effect
In short: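 p53RE-bla HCT-116 cells (4,000/well) rested 5 h at 37 C, then given Tox21 compounds in DMSO with rat liver microsomes (0.5 mg/mL final) plus NADPH (0.5 mg/mL final) for 16 h at 37 C. Viability read by CellTiter-Glo luminescence after 30 min at room temperature.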

Measured: Potency

COc1cc(OC)nc(Sc2cccc(Cl)c2C(=O)O)n1
inactive: [1] | [2] | [3] | [4] | [5] | [6] | [7] | [8] | [9] | [10] | [11] | [12] | [13] | [14] | [15] | [16] | [17]

c1ccc2c(c1)Oc1ccccc1O2
inactive: [1] | [2] | [3] | [4] | [5] | [6] | [7] | [8] | [9] | [10] | [12] | [13] | [14] | [18] | [19] | [15] | [16] | [17]

CC(C)Nc1nc(Cl)nc(NC(C)C)n1
inactive: [1] | [2] | [3] | [4] | [5] | [6] | [7] | [8] | [20] | [11] | [13] | [14] | [18] | [19] | [15] | [16] | [17]

O=S(=O)(O)C(F)(F)C(F)(F)C(F)(F)C(F)(F)C(F)(F)C(F)(F)F
inactive: [1] | [2] | [3] | [4] | [5] | [6] | [7] | [8] | [9] | [10] | [11] | [12] | [13] | [14] | [18] | [19] | [16] | [17]

NC(=O)CCl
inactive: [1] | [3] | [4] | [5] | [6] | [7] | [8] | [9] | [10] | [11] | [12] | [13] | [14] | [18] | [19] | [16] | [17]
active: [2] 61.1 µM

CC(C)CC(C)(c1ccc(O)cc1)c1ccc(O)cc1
inactive: [2] | [3] | [4] | [5] | [6] | [7] | [9] | [11] | [12] | [13] | [19] | [16]
active: [1] 27.4 µM and 38.6 µM
inactive and 36.3 µM (active): [8]

C=CC(N)=O
inactive: [1] | [2] | [3] | [4] | [5] | [6] | [7] | [8] | [9] | [14] | [18] | [19] | [15] | [16] | [17]

CC(C)(c1ccccc1)c1cc(-n2nc3ccccc3n2)c(O)c(C(C)(C)c2ccccc2)c1
inactive: [1] | [2] | [3] | [4] | [5] | [6] | [7] | [8] | [9] | [10] | [11] | [12] | [13] | [14] | [18] | [19] | [16] | [17]

CCCCN(CCCC)N=O
inactive: [1] | [2] | [3] | [4] | [5] | [6] | [7] | [8] | [9] | [10] | [11] | [12] | [14] | [18] | [19] | [15] | [16] | [17]

CC[n+]1c(-c2ccccc2)c2cc(N)ccc2c2ccc(N)cc21
inactive: [3] | [4] | [5] | [6] | [7] | [8] | [9] | [10] | [11] | [14]
inactive and 10.6 µM (active): [2]
active: [1] 48.3 µM and 7.5 µM | [12] 8.36 µM and 9.18 µM

CCC(C)C(C)(COC(N)=O)COC(N)=O (stereo not drawn)
inactive: [1] | [2] | [3] | [4] | [5] | [6] | [7] | [8] | [9] | [10] | [11] | [12] | [13] | [14] | [18] | [19] | [16] | [17]

O=c1[nH]c2ccccc2n1C1CCN(CCCC(c2ccc(F)cc2)c2ccc(F)cc2)CC1
40.8 µM (active) and inactive: [20]
inactive: [2] | [3] | [4] | [5] | [6] | [7] | [11] | [12] | [13] | [16]
28.9 µM (active) and inactive: [8]
active: [1] 27.3 µM and 13.3 µM | [19] 33.5 µM

[O]=[Cr](=[O])([OH])[O][Cr](=[O])(=[O])[OH]
active: [1] 30.9 µM and 61 µM | [8] 40.7 µM | [9] 18.4 µM
inactive: [2] | [3] | [4] | [5] | [6] | [7] | [10] | [11] | [12] | [13] | [14] | [19] | [16]

ClCc1ccccc1CCl
active: [2] 61.1 µM
inactive: [1] | [3] | [4] | [5] | [6] | [7] | [8] | [9] | [10] | [11] | [12] | [14] | [18] | [19] | [16] | [17]

C[C@H]1CCCC(=O)CCC/C=C/c2cc(O)cc(O)c2C(=O)O1
inactive: [2] | [3] | [4] | [5] | [6] | [7] | [8] | [20] | [10] | [11] | [12] | [13] | [14] | [19] | [16] | [17]
58.9 µM (active) and inactive: [1]
